In the library only some 2.1% were active in any assay of this set; here they are far more common.
ugtP null kill: compounds lethal to S. aureus RN4220 ugtP deletion mutant | AID 1259309 | hit rate 0.54% among 330,000 | OD600 growth, 16 h | growth inhibition, % (test concentration not listed); in the data active means growth inhibition above about 68%;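 further: plate controls were untreated wells for no effect and antibiotic for full effect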
PrP 5UTR inh: suppresses PrP 5' UTR mRNA reporter expression; cell-based PrP 5' UTR mRNA reporter, plate reader; inhibition, % (test concentration not listed); hit rate 0.35% among 340,000; AID 488862; in the data active means inhibition above about 52%; further: 0 = median of the neutral control wells
Sa RN4220 lethal: kills Staphylococcus aureus RN4220 | S. aureus RN4220 growth, OD600, 16 h | inhibition, % (concentration not given with the values) | hit rate 0.33% among 330,000; in the data active means inhibition above about 85%;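 further: plate controls were untreated cells for no effect and reference antibiotic for full effect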
PrPC surface inh: inhibitors of human cell surface prion protein PrPC. P04156. TR-FRET read-out. inhibition, % at 13.8 µM. hit rate 0.43% among 370,000. AID 720596; in the data active means inhibition above about 24%; further: 0% = median of the test wells and 100% = reference compound wells
PfHsp40 rescue: restores yeast growth despite PfHsp40 toxicity; hit rate 0.68% among 340,000; S. cerevisiae expressing PfHsp40, growth rescue, ATP luminescence; growth rescue, % at 12.5 µM; AID 504582; in the data active means growth rescue above about 28%, passing the limit was not always enough; inconclusive means no clear call, values can overlap the other calls;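 further: yeast W303a lacking pdr1 and pdr3 grown in galactose medium; growth measured after three days at 30 °C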
CCHFV vOTU inh: CCHFV vOTU protease inhibition | Pep-AMC fluorescence | inhibition, % at 11.5 µM | hit rate 0.55% among 370,000 | AID 651958; in the data active means inhibition above about 30%; further: 0% = vehicle wells with enzyme and 100% = no enzyme wells
PrPC TRFRET cf: cell surface PrPC inhibition, TR-FRET confirmation | cell surface PrPC level | inhibition, % at 13.8 µM | hit rate 65% among 1,500 | shares compounds with PrPC surface inh; in the data active means inhibition above about 25%
LD9 cytotox: counter-screen for PrPc inhibitors: cytotoxicity in LD9 cells | inhibition, % at 13.8 µM | luminescence viability | shares compounds with PrPC surface inh | hit rate 29% among 1,500; in the data active means inhibition above about 9.5%
Starred values were filed as active, the others as inactive; ? = inconclusive; nt = no result given.

SMILES	ugtP null kill	PrP 5UTR inh	Sa RN4220 lethal	PrPC surface inh	PfHsp40 rescue	CCHFV vOTU inh	PrPC TRFRET cf	LD9 cytotox
CN(C(=NS(=O)(=O)c1ccccc1)c1ccccc1)S(=O)(=O)c1ccccc1	-0.5	nt	2.7	nt	nt	nt	nt	nt
COc1cccc(Nc2c(Nc3cccc(OC)c3)c(=O)c2=O)c1	-0.3	-10.2	0.1	8.2	-1.3	6.3	nt	nt
Cc1nnc(NN=Cc2ccc(-c3ccccc3F)o2)n1N	-5.7	nt	6.9	nt	nt	nt	nt	nt
CC1OC(OC2CC[C@@]3(C)C(CC[C@]4(C)C3C=CC3=C5CC(C)(C)CC[C@]5(CO)C(O)C[C@]34C)[C@]2(C)CO)C(O)C(OC2OC(CO)C(O)C(O)C2O)C1O (stereo partly drawn)	4.0	nt	0.9	nt	nt	nt	nt	nt
CC(=O)N1CCCc2cc(S(=O)(=O)N3CCCC(C(=O)N4CCN(c5cc(C)ccc5C)CC4)C3)ccc21 (stereo not drawn)	-8.0	11.7	-1.4	25.2*	0.9	10.1	20.9	9.3*
Cc1c(N/N=C(\C#N)C(=O)c2ccc(Cl)cc2)c(=O)n(-c2ccccc2)n1C	1.0	22.0	43.5	34.5*	99.5*	17.8	25.5*	24.7*
CCOc1ccc(/C(O)=C2/C(=O)C(=O)N(c3ccccn3)C2c2ccc(C)cc2)c(C)c1 (stereo not drawn)	4.4	-7.8	4.4	39.7*	-0.3	13.2	51.8*	-2.9
COc1ccc(C=Nn2c(C)cc(C)c(C(N)=O)c2=O)cc1	3.9	nt	3.5	nt	nt	nt	nt	nt
CC(=O)Nc1c(I)c(C(=O)NC2C(O)OC(CO)C(O)C2O)c(I)c(N(C)C(C)=O)c1I (stereo not drawn)	4.7	nt	9.0	nt	nt	nt	nt	nt
Cc1nnc(NN=CC(C)c2ccccc2)[nH]c1=O (stereo not drawn)	-3.7	nt	0.4	nt	nt	nt	nt	nt
C=C1C(C)C2C(Cc3ccccc3)NC(=O)C23OC(=O)/C=C/C(O)CCCC(C)C/C=C/C3C1O (stereo not drawn)	nt	14.0	nt	25.7*	-1.9	-4.8	16.7	14.1*
O=S(=O)(Nc1cccc2ccccc12)c1cccs1	-5.4	-15.9	4.2	-1.0	-0.6	7.1	nt	nt
CCc1c(C)nc2c(Br)cccc2c1SCCC#N	-11.7	-5.4	-3.0	64.0*	0.4	11.3	89.6*	-4.6
O=C(O)c1ccccc1C(=O)c1cccc2c(Br)cccc12	-11.6	-33.1	8.5	59.8*	1.5	12.1	91.1*	-5.8
O=C(CSc1nc(Cc2ccccc2)nc2ccccc12)Nc1ccc2c(c1)OCCO2	-4.1	-21.2	2.1	31.2*	-1.9	-12.5	71.1*	-8.8
O=C(C1=C(O)C(=O)N(CCN2CCOCC2)C1c1cccc(Br)c1)c1cc2ccccc2o1 (stereo not drawn)	4.6	-14.6	11.4	75.4*	0.1	19.7	129.7*	1.3
Cc1cc(C)n2c(-c3ccccc3Cl)nnc2n1	-1.6	-16.2	2.2	25.0*	-0.4	-22.0	5.0	1.5
Cc1ccc(C)c(S(=O)(=O)N2CCN(C(=O)c3ccccc3Cc3ccccc3)CC2)c1	-7.5	-17.4	24.8	55.3*	0.3	-1.7	0.2	-2.7
CC(NC(=S)NC1CCCCC1)c1ccccc1 (stereo not drawn)	4.7	6.0	2.0	2.5	-1.4	-9.2	nt	nt
COc1ccccc1-c1n[nH]c(=S)o1	2.3	-13.6	4.5	47.6*	-2.5	22.3	47.9*	-1.1
O=C(Nc1ccc(Cn2cccn2)cc1)c1ccc(COc2cccc(Br)c2)cc1	-3.3	-60.7	0.4	28.2*	-0.9	13.4	25.6*	2.4
CC(C)(C)OC(=O)N1CCN(C(=O)c2[nH]cnc2C(=O)NC(Cc2ccccc2)C(=O)OCc2ccccc2)CC1 (stereo not drawn)	6.6	nt	5.6	nt	nt	nt	nt	nt
NNC(=O)C(=O)Nc1ccc(O)cc1	1.4	-44.8	-0.1	31.0*	-0.2	-14.3	-3.2	-5.7
Cc1cccc(CN(CC(=O)NN=Cc2cccs2)S(=O)(=O)c2ccc(Cl)cc2)c1	-20.6	nt	-7.5	nt	nt	nt	nt	nt
C/C(C=NNC(=O)NC1CCCCC1)=C\c1ccccc1	-7.7	nt	10.5	nt	nt	nt	nt	nt
SMILES	ugtP null kill	PrP 5UTR inh	Sa RN4220 lethal	PrPC surface inh	PfHsp40 rescue	CCHFV vOTU inh	PrPC TRFRET cf	LD9 cytotox
COc1cc(C(=O)Nc2ccc3c(c2)OCO3)ccc1-n1cnnn1	2.6	5.2	2.6	44.6*	-0.3	26.9	32.1*	-0.6
C=CCC(=O)NC1CCCc2c1cnn2-c1cc(F)cc(F)c1 (stereo not drawn)	8.9	-55.2	4.3	-5.6	0.6	-7.9	nt	nt
CCCc1nc(SCC(=O)NNC(=O)c2ccc(OC)cc2)c2ccccc2n1	6.5	-23.0	-1.1	93.3*	-0.1	-4.3	115.4*	-13.4
COCc1cc(Sc2ccc(Cl)cc2)nc(-c2ccccc2)n1	72.4	-12.4	-11.8	8.1	0.7	2.2	nt	nt
COc1ccc(OCCNC(=O)c2ccc3nc(C)c(N(C)C(=O)CCc4ccccc4)n3c2)cc1	nt	nt	nt	59.4*	nt	9.2	-3.0	0.5
OCC1(CO)COC(c2ccccc2)=N1	1.4	-23.0	2.3	-5.4	-0.2	-6.6	nt	nt
CC(Sc1ccccn1)C(=O)Nc1ccc2c(c1)OCCO2 (stereo not drawn)	1.5	-17.4	-2.6	6.5	-0.2	11.8	nt	nt
CCOC(=O)/C=C/S(=O)(=O)c1ccc(NC(C)=O)cc1	1.3	-20.9	1.8	88.7*	-1.6	1.9	-9.5	98.1*
CN1OC(Cn2cc(C#N)c(=O)n(C)c2=O)CC1c1ccccc1 (stereo not drawn)	6.7	-14.6	1.4	25.2*	-0.3	-6.8	3.8	1.5
O=C1C(Cc2ccccc2)NCCCCC(c2ccc(Cl)cc2)N1Cc1ccccc1 (stereo not drawn)	11.8	nt	6.8	nt	nt	nt	nt	nt
COc1ccccc1N(C(=O)CCl)c1cn(C(C)=O)c2ccccc12	18.9	-27.4	3.9	-0.4	-0.1	-7.9	nt	nt
COc1ccc(CC(=O)Nc2cccc(C(C)=NNC(=O)C3(C)CC3(Br)Br)c2)cc1 (stereo not drawn)	5.9	nt	-2.9	nt	nt	nt	nt	nt
N#Cc1cccc(C(c2nnnn2C2CCCC2)N2CCCCCC2)c1 (stereo not drawn)	5.8	-5.6	3.1	41.1*	2.2	16.6	6.2	-1.0
Cc1ccc(C=NNC(=O)CNC(=O)c2cccs2)o1	5.2	nt	2.0	nt	nt	nt	nt	nt
CCC1=C(CC2NCCc3ccccc32)CC2c3cc(OC)c(OC)cc3CCN2C1 (stereo not drawn)	nt	6.6	nt	76.4*	-1.0	-4.0	82.7*	27.9*
CCN(CC)S(=O)(=O)c1ccc(N2CCOCC2)c(NS(=O)(=O)c2cc(C(C)(C)C)ccc2C)c1	14.6	-21.3	12.0	25.4*	0.1	15.4	9.6	0.3
NC(Cc1ccc(Cl)cc1)c1csc(NC(=O)NCC2CCCCC2)n1 (stereo not drawn)	nt	nt	nt	61.1*	nt	3.3	41.5*	-2.4
N#C/C(=C\c1ccccc1[N+](=O)[O-])C(=O)NCc1ccccc1	-2.6	-11.7	0.2	-9.5	-1.4	-0.4	nt	nt
CCC(C)C(NC(=O)CCCNC(=O)CCC(=O)OC1O[C@H]2OC3(C)CC[C@H]4[C@H](C)CCC(C1C)C24OO3)C(=O)O (stereo partly drawn)	nt	-13.9	nt	27.8*	1.6	0.8	31.0*	22.1*
O=c1c2ccccc2nc(/C=C/c2ccc([N+](=O)[O-])cc2)n1CCCO	-16.5	3.2	2.7	-29.7	-0.3	0.0	nt	nt
CCn1c(=O)c(C(=O)NCc2ccccn2)c(O)c2ccccc21	-5.2	-10.2	2.1	30.0*	-0.7	-2.4	39.7*	-5.2

Assay outcomes from PubChem.
